Test results: ChEMBL document CHEMBL3433997, “St. Jude Leishmania screening dataset” (2016)
Several values for one entry are separate records, joined by “and”; a condition that tells them apart may be missing. Equal entries are not always repeated.

Assays:
Format in all cases: functional
[1] = molecular target: Solute carrier family 2, facilitated glucose transporter member 1 (Homo sapiens) (UniProt P11166); test: ST_JUDE_LEISH: Cytotoxicity at 2uM final concentration against transgenic Leishmania Mexicana promastigotes LmGLUT1 that are glucose transport deficient and complemented with the human glucose transporter GLUT1. Activity is measured by DNA content using SYBR green in vitro
[2] = molecular target: Hexose transporter 1 (Plasmodium falciparum) (UniProt O97467); test: ST_JUDE_LEISH: Cytotoxicity at 2uM final concentration against transgenic Leishmania Mexicana promastigotes LmPfHT that are glucose transport deficient and complemented with the Plasmodium falciparum hexose transporter. Activity is measured by DNA content using SYBR green in vitro
[3] = molecular target: Glucose transporter (Leishmania mexicana) (UniProt O61059); test: ST_JUDE_LEISH: Cytotoxicity at 2uM final concentration against transgenic Leishmania Mexicana promastigotes LmGT2 that are glucose transport deficient and complemented with the L. Mexicana glucose transporter 2. Activity is measured by DNA content using SYBR green in vitro

Sequence of Solute carrier family 2, facilitated glucose transporter member 1 (Homo sapiens) (P11166 whole entry): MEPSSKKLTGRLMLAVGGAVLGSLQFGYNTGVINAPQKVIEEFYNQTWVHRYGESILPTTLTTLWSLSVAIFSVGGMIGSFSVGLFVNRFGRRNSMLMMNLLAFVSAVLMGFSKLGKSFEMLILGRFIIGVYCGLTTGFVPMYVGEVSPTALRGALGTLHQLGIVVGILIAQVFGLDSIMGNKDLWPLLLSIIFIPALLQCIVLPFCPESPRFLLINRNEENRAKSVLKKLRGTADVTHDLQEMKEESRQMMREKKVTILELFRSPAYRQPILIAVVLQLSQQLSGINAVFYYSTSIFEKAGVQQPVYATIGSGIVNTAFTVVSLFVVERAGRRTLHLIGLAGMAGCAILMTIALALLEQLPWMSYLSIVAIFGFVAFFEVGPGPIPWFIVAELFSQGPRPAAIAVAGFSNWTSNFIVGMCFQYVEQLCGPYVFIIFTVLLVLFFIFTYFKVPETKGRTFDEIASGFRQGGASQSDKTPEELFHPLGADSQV

Compound	inhibition [1]	inhibition [2]	inhibition [3]
OCC1CCN(Cc2ccc(-c3ccc(-c4nc5ccccc5[nH]4)cc3)cc2)CC1	6.11%	5.06%	5.45%
COc1ccc2nc(C)cc(NC3Cc4ccccc4C3)c2c1	7.7%	5.19%	0.76%
Cn1ncc2c3c(CCN4CCC(NCc5ccc6c(c5)NC(=O)CO6)CC4)c(Cl)cnc3ccc21	1.41%	2.09%	-0.28%
N=C(N)Nc1ccc(OCCCCCOc2ccc(NC(=N)N)cc2)cc1	13.7%	20.2%	0.71%
CCN(CC)c1nc(-c2ccccc2)cc(-c2ccccc2)c1C#N	1.31%	1.62%	-0.21%
COc1ccccc1-c1cc(C(=O)N2CCN(S(=O)(=O)c3ccc(C)cc3)CC2)[nH]n1	6.02%	3.73%	-0.58%
COc1cc(C2CCCCC2)c(OC)cc1CC1c2cc(O)c(Cl)cc2CCN1C (stereo not drawn)	3.83%	-0.22%	12.9%
O=C(Nc1ccc(Cn2ncc(N3CCCNCC3)c(Cl)c2=O)cc1)Nc1ccc(-c2ccccc2)cc1	-0.52% and 1.84%	0.35% and 2.4%	-4.66% and 1.38%
Cc1ccc(C(=O)Nc2cccc(CN3CCCN(Cc4ccc(O)cc4)CC3)c2)cc1	1.89%	0.24%	-7.6%
CC1CN(Cc2ccccc2)CCN1c1ccc(NC(=O)c2ccc(F)cc2)cc1 (stereo not drawn)	-1.05%	-1.7%	-3.4%
Cc1cccc2nc(-c3ccc(-c4cccc(CNCCNC(=O)c5ccnn5C)c4)cc3)[nH]c12	0.53%	1.5%	-3.68%
OCCN1CCN(Cc2ccc(-c3cccc(-c4nc5cc(F)ccc5[nH]4)c3)cc2)CC1	2.82%	-0.2%	0.18%
CO/C(=C\C=C\c1cc2cc(Cl)c(Cl)cc2[nH]1)C(=O)NCCCN1CCN(c2cccc(OCC(=O)Nc3ccccc3)c2)CC1	8.53%	8.92%	5.76%
COc1cccc(C(=O)NCCc2cccc(Cl)c2)c1OCc1ccccc1	0.04%	-0.53%	-0.7%
CCN1CCN(C(=O)NC(C(=O)N2CCCC(COc3ccc(Cc4ccccc4)cc3)C2)c2cccs2)C(=O)C1=O (stereo not drawn)	3.59%	3.3%	4.28%
Cc1[nH]c2ccccc2c1C(=O)C(C)Sc1nnc(-c2ccccc2Br)[nH]1 (stereo not drawn)	0.54%	2.81%	0.86%
Cc1cc(=O)c(-c2ccc(OCc3ccc(OC(F)(F)F)cc3)cc2)c(C)[nH]1	7.02%	4.41%	2.08%
CCCCN(CCCC)CCNC(=O)c1ccc(-c2nc3cc(Cl)ccc3[nH]2)c(OCC)c1	4.49%	2.11%	4.26%
O=c1c2ccccc2[nH]c2nc3ccccc3c(Nc3ccccc3)c12	10.2%	12.5%	8.59%
O=C(NC1CCCCC1)N(Cc1ccc(-c2cccc(CNC3CCCC3)c2)cc1)C1CCN(Cc2ccccc2)CC1	6.18%	7.64%	5.72%
Cc1c(S(=O)(=O)Nc2ccc3nccc(N4CC(C)NC(C)C4)c3c2)sc2ccc(Cl)cc12 (stereo not drawn)	5.22%	6.03%	3.81%
COc1ccc(-c2nc(-c3ccc([N+](=O)[O-])cc3)no2)cc1OC	1.91%	2.39%	1.76%
Cc1cc(Br)c(OCCCON2C(=N)N=C(N)NC2(C)C)c(Br)c1	2.66%	4.88%	1.2%
Cc1cccc(NC(=O)Nc2ccc(I)c(OCCN(C)C)c2)c1C	15.2%	9.78%	10.1%

Compound	inhibition [1]	inhibition [2]	inhibition [3]
CC(C)N(Cc1ccc(-c2ccc(C(F)(F)F)cc2)cc1)C(=O)Cn1c(CCc2cccc(F)c2F)cc(=O)c2ccc(CCCN3CCCCC3)cc21	3.56%	4.4%	3.61%
Cc1nnc2sc(-c3cccc(NC(=O)c4ccc(N5CCCCC5)c([N+](=O)[O-])c4)c3)nn12	0.34%	-1.03%	-0.5%
CCOC(=O)c1ccc(-c2c(C(F)(F)F)noc2-c2cc(CC)c(OC)cc2O)o1	3.34%	2.22%	1.45%
COc1cccc(C2CCN(CCN3CCC(NC(=O)c4ccc(-c5ccc(C(F)(F)F)cc5)cc4)CC3)CC2)c1	4.19%	5.8%	6.6%
O=C(NC1CC1)c1ccc2cc(C(=O)N3Cc4ccccc4C(c4ccccc4)C3)ccc2c1 (stereo not drawn)	2.37%	-0.61%	-1.42%
O=C(Nc1cccc(-c2nn3ccccc3c2-c2ccnc(Nc3cccc(N4CCCC4=O)c3)n2)c1)c1cc(F)ccc1F	2.51%	3.22%	1.96%
COc1cc(CCOc2c(C)nc(N)nc2N)cc(OC)c1OC	-0.69%	0.7%	-0.41%
c1ccc2c(Nc3ccc(Cc4ccc(Nc5c6ccccc6nc6ccccc56)cc4)cc3)c3ccccc3nc2c1	6.04%	6.65%	2.95%
COc1ccc(-c2nc3c(N)nc(N)nc3nc2C(C)C)cc1	15.6%	30.7%	21.4%
CC(=Nc1ccc(Cl)c(Cl)c1)N(C)C	0.17%	0.54%	0.02%
O=C(Nc1nc2cc(S(=O)(=O)NCc3ccc(Cl)c(Cl)c3)ccc2n1CCCn1ccnc1)c1ccc(Cl)cc1	6.51%	4.45%	4.53%
Cc1cccc2nc(-c3ccc(-c4cccc(CN5CCN(CC6CCCN(C)C6)CC5)c4)s3)[nH]c12 (stereo not drawn)	7.18%	-3.27%	0.69%
CCOc1c(CNCCCNc2nc3ccccc3[nH]2)cc(I)cc1OC	1.59%	1.56%	2.86%
O=C(N[C@@H](Cc1ccccc1)C(=O)NC1CCCCC1)c1ccc(O)c(-c2ccc(Cl)c(Cl)c2)c1	-0.99%	0.22%	-0.73%
COc1ccc(C=NN=c2c3ccccc3[nH]c3ccccc23)c2ccccc12	6.42%	5.85%	5.05%
NCc1ccc(CNCc2cccc(-c3cccc(-c4nc5ccccc5[nH]4)c3)c2)cc1	1.02%	-3.61%	3.76%
COc1cccc2c(NN=Cc3ccc(Cl)cc3)ccnc12	2.42%	2.54%	2.21%
Cc1cc(-c2ccc(CNCc3ccsc3)cc2)ccc1S(=O)(=O)NCCN1CCCC1	61.3%	21.9%	-0.36%
COc1cc2c(c(Cl)c1OC)CCN(Cc1ccccc1)CC2c1ccc(C(N)=O)cc1 (stereo not drawn)	2.24%	1.77%	1.62%
COc1c(C2CCN(CCCCNC(=O)C=Cc3ccccc3C(F)(F)F)CC2)ccc2c1CCCC2	-0.06%	-0.81%	-0.49%
CN(C)CCN(Cc1ccccc1-c1ccc(CNCCc2ccccc2)cc1)C(=O)NC1CCCCC1	3.67%	3.66%	0.85%
N=C1N=C(N)NC2(CCCCC2)N1OCC1CCCCC1	-0.96%	-0.44%	-1.26%
O=C(Nc1cccc(CN2CCCN(Cc3ccc(O)cc3)CC2)c1)c1ccc(-c2ccccc2)cc1	1.14%	0.52%	-2.97%
Cc1ccc(Cn2ncc(N3CCNCC3)c(Cl)c2=O)cc1NC(=O)Nc1ccc(-c2ccccc2)cc1	-0.01%	2.78%	2.01%

Compound	inhibition [1]	inhibition [2]	inhibition [3]
COc1c(C2=CCN(CCCCNC(=O)c3ccc(-c4ccc(C#N)cc4)cc3)CC2)c(C)cc2c1C(C)(C)CCC2(C)C	2.63%	2.18%	0.96%
COc1ccccc1CC1CCCN(C2CCC(NC(=O)c3cc4ccccc4[nH]3)CC2)C1 (stereo not drawn)	0.46%	0.32%	-0.6%
COC(=O)C1(NC(=O)c2ccc(-n3nc(C)c(-c4ccccc4)c3N)cc2)CCCC1	2.04%	2.33%	2.55%
COc1ccc2nccc([C@@H](O)CN3C4CCC3CC(NCc3ccc5c(n3)NC(=O)CS5)C4)c2n1 (stereo partly drawn)	1.63%	1.76%	-2.06%
NCc1cccc(-c2ccc(CNC3CCN(Cc4ccccc4)CC3)cc2)c1	6.37%	2.02%	-1.34%
COc1cc2nc(-c3ccc(Br)cc3)cc(N)c2cc1OC	64.2%	23.6%	29.1%
O=C(/C=C/c1ccc(Cl)c(Cl)c1)NC1CCC(CN2CCC(c3coc4ccccc34)CC2)CC1 (stereo not drawn)	-1.76%	1.76%	-1.87%
CC(C)COc1ccc(Cl)cc1Cc1nc(-c2nc3ccc(CN4CCCCC4)cc3[nH]2)co1	4.83%	3.69%	2.91%
O=C(Nc1cccc(-c2nn3ccccc3c2-c2ccnc(Nc3cccc(-c4cnco4)c3)n2)c1)C1CCCCC1	1.06%	3.39%	-0.16%
OCCOCCNCc1cccc(C#Cc2cc3ncnc(Nc4ccc(OCc5cccc(F)c5)c(Cl)c4)c3s2)n1	-0.5%	1.33%	1.82%
Cc1nnc2c(NC(=O)NC3CCCC3)cc3cc(-c4ccc(CN5CCN(C)CC5)cc4)ccc3n12	7.2%	4.95%	4.79%
OC(CNCc1ccccc1OCc1ccccc1)c1cccc(C(F)(F)F)c1 (stereo not drawn)	15.1%	11.6%	10.8%
COc1cc(C(=O)Nc2cccc(-c3cn4ccc(C)cc4n3)c2)cc(OC)c1OC	17.1%	8.22%	6.63%
c1ccc(Oc2ccc(Nc3ccnc(Nc4cccc(CNCCCN5CCOCC5)c4)n3)cc2)cc1	-3.58%	-2.31%	-1.79%
COc1ccc(CNC2Cc3ccccc3C2)cc1-c1ccc(S(=O)(=O)NCCN2CCCC2)cc1	3.15%	1.44%	-2.73%
COc1ccc2c(NN=Cc3cccc(Cl)c3)ccnc2c1	0.29%	0.23%	-0.9%
CO/C(=C\C=C\c1cc2cc(Cl)c(Cl)cc2[nH]1)C(=O)NC1CCN(CCNc2ccccc2)CC1	-1.91%	-1.2%	0.08%
Cc1cc2nc(-c3cc(Br)ccc3O)c(-c3cc(Br)ccc3O)nc2cc1C	-1.26%	-1.38%	-1.13%
CC(Nc1cc(-c2ccccn2)nc(-c2ccccn2)n1)c1ccccc1 (stereo not drawn)	23.4%	12.8%	17.5%
Cc1cc(NC(=O)c2ccco2)ccc1OC1CCN(Cc2ccccc2)CC1	0.52%	4.72%	1.9%
Nc1nc(-c2ccccn2)nc(-n2nc(-c3cccc(C(F)(F)F)c3)cc2N)n1	3.56%	2.31%	1.29%
CO/C(=C\C=C\c1cc2cc(Cl)c(Cl)cc2[nH]1)C(=O)NCCCN1CCN(c2ccncc2)CC1	4.85%	3.18%	3.48%
Cc1cc(N(C)C)nc(Nc2ccc(NC(=O)c3ccc(F)cc3)cc2)n1	5.57%	8.06%	3.85%
